Assay results from ChEMBL document CHEMBL3988442, “University of Dundee, Small-Polar-MMV Screening Library” (2021).
For part of these data: Measured potencies and affinities stand elsewhere.

Experiments:
Set-up in all cases: scale not given: direction of the effect not stated beside the values
[1] = target: Protein translocase subunit SecA (Escherichia coli (strain K12)) (UniProt P10408); experiment: Assay to Identify E. coli SecA ATPase Inhibitors; assay type: functional; conditions: 30 µM
[2] = target: T1, Ubiquitin-activating enzyme e1, putative (Leishmania donovani (strain BPK282A1)) (UniProt E9BSI1); experiment: Leishmania donovani Ubiquitin Activating Enzyme (LdE1); assay type: functional; conditions: 30 µM
T1 sequence (whole entry): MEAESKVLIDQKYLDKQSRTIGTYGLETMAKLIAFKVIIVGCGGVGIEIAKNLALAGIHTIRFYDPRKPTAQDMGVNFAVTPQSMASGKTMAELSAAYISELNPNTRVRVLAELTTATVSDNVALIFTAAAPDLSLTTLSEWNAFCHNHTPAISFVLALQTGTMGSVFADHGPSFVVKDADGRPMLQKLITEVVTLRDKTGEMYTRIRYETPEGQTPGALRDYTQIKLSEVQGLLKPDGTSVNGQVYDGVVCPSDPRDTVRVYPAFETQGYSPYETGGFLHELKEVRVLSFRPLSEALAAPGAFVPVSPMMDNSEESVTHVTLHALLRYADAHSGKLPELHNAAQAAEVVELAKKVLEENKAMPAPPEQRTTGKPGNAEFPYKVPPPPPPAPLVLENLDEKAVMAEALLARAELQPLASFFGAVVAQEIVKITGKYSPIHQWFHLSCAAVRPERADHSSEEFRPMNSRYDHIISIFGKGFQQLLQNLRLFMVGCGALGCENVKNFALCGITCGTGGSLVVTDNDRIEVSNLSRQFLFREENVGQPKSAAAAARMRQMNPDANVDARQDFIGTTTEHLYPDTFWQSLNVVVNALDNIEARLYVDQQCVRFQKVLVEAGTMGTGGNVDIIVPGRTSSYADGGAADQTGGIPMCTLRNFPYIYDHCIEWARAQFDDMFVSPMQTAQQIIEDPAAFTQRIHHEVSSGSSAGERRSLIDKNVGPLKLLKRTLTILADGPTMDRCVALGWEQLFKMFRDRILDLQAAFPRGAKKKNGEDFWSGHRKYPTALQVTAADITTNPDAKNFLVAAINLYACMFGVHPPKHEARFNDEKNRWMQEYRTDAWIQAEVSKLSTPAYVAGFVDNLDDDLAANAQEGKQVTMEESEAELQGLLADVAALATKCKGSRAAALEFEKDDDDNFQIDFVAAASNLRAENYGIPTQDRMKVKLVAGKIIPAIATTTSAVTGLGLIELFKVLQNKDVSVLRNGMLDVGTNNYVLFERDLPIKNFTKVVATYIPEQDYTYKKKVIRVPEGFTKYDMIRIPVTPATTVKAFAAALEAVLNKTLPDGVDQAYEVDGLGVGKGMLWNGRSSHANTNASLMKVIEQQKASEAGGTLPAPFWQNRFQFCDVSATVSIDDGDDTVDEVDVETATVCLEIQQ

[3] = target: AMP-activated protein kinase, AMPK (Homo sapiens) (UniProt P54646+O43741+P54619+Q9UGJ0+Q9Y478+Q13131+Q9UGI9); experiment: AMP-dependent Kinase enzyme assay. An in vitro enzyme assay that detects ADP turnover that is directly proportional to AMPK activity. This uses naive AMPK that is activated during the assay with MK-8722; assay type: functional; conditions: 30 µM
[4] = target: Sialic acid-binding Ig-like lectin 9 (Homo sapiens) (UniProt Q9Y336); experiment: Hs-Siglec9 ALPHAscreen SOP 20170721; conditions: 10 µM
Sialic acid-binding Ig-like lectin 9 (Homo sapiens), sequence (Q9Y336 whole entry): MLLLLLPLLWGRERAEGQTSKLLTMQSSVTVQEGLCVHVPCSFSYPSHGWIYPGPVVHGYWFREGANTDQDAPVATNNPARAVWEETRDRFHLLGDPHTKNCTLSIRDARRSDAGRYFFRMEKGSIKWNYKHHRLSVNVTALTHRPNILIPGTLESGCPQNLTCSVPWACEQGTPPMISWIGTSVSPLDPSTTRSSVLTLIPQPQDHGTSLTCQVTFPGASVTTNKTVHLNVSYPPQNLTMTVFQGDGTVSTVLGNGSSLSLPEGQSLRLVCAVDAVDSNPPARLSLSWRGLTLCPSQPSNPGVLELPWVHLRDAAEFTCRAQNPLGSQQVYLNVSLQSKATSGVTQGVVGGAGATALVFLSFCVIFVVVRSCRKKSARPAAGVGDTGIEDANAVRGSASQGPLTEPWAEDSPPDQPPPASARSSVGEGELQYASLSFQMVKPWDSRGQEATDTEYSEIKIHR

Trypanosoma cruzi = experiment: Trypanosoma cruzi phosphomannomutase and mannose-1-phosphate guanylyltransferase assay; assay type: functional; conditions: 10 µM
[5] = target: T2, Arginase-2, mitochondrial (Homo sapiens) (UniProt P78540); experiment: in vitro enzyme assay to detect the production of urea directly proportional to the activity of Arginase II; assay type: functional; conditions: 33.3 µM; further: in the data most compounds retested in dose-response had high values
T2 sequence (whole entry): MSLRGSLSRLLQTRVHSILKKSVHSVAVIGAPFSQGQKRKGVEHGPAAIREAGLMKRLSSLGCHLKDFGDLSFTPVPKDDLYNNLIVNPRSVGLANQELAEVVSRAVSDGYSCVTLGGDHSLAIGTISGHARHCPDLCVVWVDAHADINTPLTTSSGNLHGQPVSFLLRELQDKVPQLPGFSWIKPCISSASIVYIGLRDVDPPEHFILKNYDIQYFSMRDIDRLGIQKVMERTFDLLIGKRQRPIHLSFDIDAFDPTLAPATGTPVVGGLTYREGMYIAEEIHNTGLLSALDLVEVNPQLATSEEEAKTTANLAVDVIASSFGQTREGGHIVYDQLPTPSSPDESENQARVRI

[6] = target: T3, Proteasome subunit beta (Trypanosoma cruzi) (UniProt O96673); experiment: Trypanosoma cruzi proteasome chymotrypsin-like activity (TcProtChymo) assay.; further: in the data most compounds retested in dose-response had high values; assay type: functional; conditions: 9.37 µM
T3 sequence (whole entry): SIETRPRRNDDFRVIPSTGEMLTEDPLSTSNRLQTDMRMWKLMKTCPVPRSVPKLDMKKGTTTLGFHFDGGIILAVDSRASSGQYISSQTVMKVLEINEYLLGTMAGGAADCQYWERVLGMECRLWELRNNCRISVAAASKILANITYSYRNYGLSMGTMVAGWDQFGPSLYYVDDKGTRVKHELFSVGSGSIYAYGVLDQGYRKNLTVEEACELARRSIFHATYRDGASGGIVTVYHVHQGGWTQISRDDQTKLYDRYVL

Homo sapiens = species on record: Homo sapiens; experiment: To identify inhibition of the IFN signalling (Jak-Stat) pathway via expression of an eGFP reporter gene under the control of an IFN-stimulated response element (ISRE) containing MxA promoter.; assay type: functional; conditions: 30 µM
[7] = target: T4, Tyrosyl-tRNA synthetase, putative (Trypanosoma cruzi (strain CL Brener)) (UniProt Q4DSP6); experiment: Trypanosoma cruzi tyrosyl tRNA synthetase (TcYRS) _High Tyrosine SOP; assay type: functional; conditions: 30 µM; further: in the data most compounds retested in dose-response had high values
T4 sequence (whole entry): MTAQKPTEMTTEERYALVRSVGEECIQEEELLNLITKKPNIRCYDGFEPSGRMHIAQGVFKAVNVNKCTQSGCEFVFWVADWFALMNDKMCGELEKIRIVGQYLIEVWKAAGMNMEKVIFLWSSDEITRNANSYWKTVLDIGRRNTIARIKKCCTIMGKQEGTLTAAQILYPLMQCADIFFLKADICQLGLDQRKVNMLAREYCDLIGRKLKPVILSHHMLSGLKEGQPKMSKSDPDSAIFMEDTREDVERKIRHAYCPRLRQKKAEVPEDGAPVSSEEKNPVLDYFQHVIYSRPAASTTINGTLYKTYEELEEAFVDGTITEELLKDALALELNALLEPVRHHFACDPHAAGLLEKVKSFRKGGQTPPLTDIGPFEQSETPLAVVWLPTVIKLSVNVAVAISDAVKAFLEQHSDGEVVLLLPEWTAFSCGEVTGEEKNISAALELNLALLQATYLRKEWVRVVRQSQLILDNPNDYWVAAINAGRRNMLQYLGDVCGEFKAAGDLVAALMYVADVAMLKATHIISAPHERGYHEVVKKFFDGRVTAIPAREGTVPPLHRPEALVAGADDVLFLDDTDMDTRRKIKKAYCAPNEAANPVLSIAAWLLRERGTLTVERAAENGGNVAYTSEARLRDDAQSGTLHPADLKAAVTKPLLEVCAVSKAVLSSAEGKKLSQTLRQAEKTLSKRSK

[8] = target: T4, Tyrosyl-tRNA synthetase, putative (Trypanosoma cruzi (strain CL Brener)); experiment: Trypanosoma cruzi tyrosyl tRNA synthetase (TcYRS) SOP; assay type: functional; conditions: 30 µM
[9] = target: Chromo domain-containing protein 1 (Saccharomyces cerevisiae (strain ATCC 204508 / S288c) (Baker's yeast)) (UniProt P32657); experiment: ScCHD-1 Enzyme Inhibition Assay; assay type: functional; conditions: 30 µM; further: in the data most compounds retested in dose-response had high values
Chromo domain-containing protein 1 (Saccharomyces cerevisiae (strain ATCC 204508 / S288c) (Baker's yeast)), sequence (P32657 whole entry, the tested form may be a part): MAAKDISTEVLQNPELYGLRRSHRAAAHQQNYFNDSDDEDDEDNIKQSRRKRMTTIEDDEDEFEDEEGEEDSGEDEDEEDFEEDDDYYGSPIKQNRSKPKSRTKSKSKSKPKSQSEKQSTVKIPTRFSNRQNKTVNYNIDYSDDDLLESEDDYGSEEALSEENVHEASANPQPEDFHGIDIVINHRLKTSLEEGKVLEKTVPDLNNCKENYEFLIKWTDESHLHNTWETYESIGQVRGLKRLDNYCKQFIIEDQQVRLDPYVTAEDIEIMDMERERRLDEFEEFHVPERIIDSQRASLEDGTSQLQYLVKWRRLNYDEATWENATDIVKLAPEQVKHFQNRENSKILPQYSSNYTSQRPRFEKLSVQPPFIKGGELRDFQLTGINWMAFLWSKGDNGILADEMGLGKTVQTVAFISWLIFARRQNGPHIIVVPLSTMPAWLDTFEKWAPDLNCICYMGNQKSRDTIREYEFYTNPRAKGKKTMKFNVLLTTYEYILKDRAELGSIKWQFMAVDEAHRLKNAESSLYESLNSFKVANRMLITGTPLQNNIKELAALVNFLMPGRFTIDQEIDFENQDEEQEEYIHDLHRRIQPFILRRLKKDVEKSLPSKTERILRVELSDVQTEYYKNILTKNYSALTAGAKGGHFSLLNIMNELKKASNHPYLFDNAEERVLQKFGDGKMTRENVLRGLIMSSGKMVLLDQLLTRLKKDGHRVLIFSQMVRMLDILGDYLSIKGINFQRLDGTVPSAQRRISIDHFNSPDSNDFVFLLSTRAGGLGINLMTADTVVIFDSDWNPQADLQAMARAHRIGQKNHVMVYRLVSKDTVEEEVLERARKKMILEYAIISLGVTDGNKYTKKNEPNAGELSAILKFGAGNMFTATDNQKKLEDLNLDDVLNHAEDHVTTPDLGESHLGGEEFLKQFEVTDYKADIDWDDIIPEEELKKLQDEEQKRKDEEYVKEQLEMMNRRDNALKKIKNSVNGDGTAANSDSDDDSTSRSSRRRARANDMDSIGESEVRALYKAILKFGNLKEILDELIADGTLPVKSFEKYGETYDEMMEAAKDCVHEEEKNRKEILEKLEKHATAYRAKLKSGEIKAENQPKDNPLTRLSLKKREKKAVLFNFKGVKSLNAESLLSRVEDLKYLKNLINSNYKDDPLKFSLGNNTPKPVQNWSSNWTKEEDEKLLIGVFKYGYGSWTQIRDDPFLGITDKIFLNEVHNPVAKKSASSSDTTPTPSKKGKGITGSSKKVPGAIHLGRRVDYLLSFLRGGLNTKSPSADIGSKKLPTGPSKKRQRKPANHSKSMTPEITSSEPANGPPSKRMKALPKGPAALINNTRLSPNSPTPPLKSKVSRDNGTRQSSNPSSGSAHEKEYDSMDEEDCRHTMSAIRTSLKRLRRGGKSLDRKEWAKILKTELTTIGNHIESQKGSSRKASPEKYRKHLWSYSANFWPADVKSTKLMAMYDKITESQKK

Protein translocase subunit SecA (Escherichia coli (strain K12)), sequence (P10408 whole entry): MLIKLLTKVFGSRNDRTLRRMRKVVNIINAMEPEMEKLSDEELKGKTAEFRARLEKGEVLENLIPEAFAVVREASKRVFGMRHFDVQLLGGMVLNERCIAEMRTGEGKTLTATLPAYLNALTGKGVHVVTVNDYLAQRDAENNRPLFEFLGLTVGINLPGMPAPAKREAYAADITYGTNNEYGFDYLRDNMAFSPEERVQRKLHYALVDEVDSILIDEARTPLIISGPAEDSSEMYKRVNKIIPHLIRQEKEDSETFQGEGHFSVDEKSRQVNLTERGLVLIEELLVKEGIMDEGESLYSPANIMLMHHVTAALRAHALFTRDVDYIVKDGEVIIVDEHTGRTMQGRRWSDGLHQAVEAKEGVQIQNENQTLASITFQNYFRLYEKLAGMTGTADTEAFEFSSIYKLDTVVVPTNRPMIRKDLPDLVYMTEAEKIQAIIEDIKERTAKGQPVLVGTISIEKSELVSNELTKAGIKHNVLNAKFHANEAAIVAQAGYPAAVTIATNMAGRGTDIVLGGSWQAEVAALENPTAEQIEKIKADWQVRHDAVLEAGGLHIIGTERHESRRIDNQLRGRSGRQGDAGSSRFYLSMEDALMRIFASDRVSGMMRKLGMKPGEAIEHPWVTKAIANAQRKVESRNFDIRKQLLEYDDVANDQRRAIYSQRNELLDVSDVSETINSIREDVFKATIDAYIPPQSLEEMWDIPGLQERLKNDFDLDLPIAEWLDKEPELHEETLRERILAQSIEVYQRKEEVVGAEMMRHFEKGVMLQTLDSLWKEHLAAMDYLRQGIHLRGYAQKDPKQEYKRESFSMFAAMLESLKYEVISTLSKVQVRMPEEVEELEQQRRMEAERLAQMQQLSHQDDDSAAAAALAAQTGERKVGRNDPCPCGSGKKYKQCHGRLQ

Compound	Percent Effect [1] [%]	Percent Effect [2] [%]	Percent Effect [3] [%]	Percent Effect [4] [%]	Percent Effect (Trypanosoma cruzi) [%]	Percent Effect [5] [%]	Percent Effect [6] [%]	Percent Effect (Homo sapiens) [%]	Percent Effect [7] [%]	Percent Effect [8] [%]	Percent Effect [9] [%]
O=C1NC(c2ccccc2)=N[C@@]12CC[C@@H]1CN(CC3CCOCC3)C[C@@H]12	-1.53	0	5.75	-1.86	-1.54	-48.6	0.684	-0.209	-27.1	-5	-1.93
O=C(C1CCOC1)N1C[C@H]2CN(Cc3nccs3)C[C@H]2C1 (stereo partly specified)	-7.06	5.41	2.27	-7.15	-3.81	-6.69	15.7	-4.44	0	2.56	-2.08
COc1ccc(-c2nnc(SC(C)C(=O)NC3CC3)[nH]2)c(OC)c1 (stereo unspecified)	-8.04	15.8	1.94	-2.88	2.63	-2.37	13.3	71.7	6.38	18.2	-7.11
Cc1nn(C)c(N(C)C)c1CNC1CCOc2c(F)cccc21 (stereo unspecified)	-6.1	5.26	-2.48	4.77	-6.01	0.766	8.02	9.98	6.37	4.88	2.09
Cc1cc(F)ccc1OC1(C(=O)O)CCN(Cc2cccnc2N)CC1	-6.33	5.33	-1.53	2.08	-3.02	-0.521	5.93	0.568	6.01	11.1	1.09
Cc1cc(NC(=O)CN2CCCC2c2noc(C3CC3)n2)no1 (stereo unspecified)	-4.72	13.7	11.2	9.93	5.68	-0.909	16.9	5.99	3.23	15	22.7
COCC1c2c(cnn2C)CCN1Cc1ccoc1 (stereo unspecified)	-4.26	-2.7	3.57	2.05	-1.95	-1.67	0.0845	-9.84	0.99	3.66	2.42
COc1cccc2c1OCC(CNC(=O)CSc1nc(N)n[nH]1)C2 (stereo unspecified)	-4.78	0	-3.58	26.8	3.62	-3.23	8.84	4.85	8.6	21	-3.99
CC(O)CN1CCN(C(=O)c2ccc(Cn3cccn3)cc2)CC1 (stereo unspecified)	-4.02	18.9	-8.57	7.3	7.08	-9.22	6.67	3.34	7.39	25.9	-12.3
Cc1ccc(C(C)NC(=O)Cc2c(C)nc3c(c2C)c(=O)[nH]n3C)o1 (stereo unspecified)	-4.2	7.79	1.79	9.22	1.08	-11	10.7	1.96	1.07	6.17	1.13
c1nc2c(c(-c3ccsc3)n1)CCN(Cc1ccoc1)CC2	-1.1	-5.41	14.1	-1.76	-2.15	-1.67	5.83	12.5	-6.93	-3.66	-0.614
c1ccc(-n2ncc(CNCC3CCCN3c3cccnn3)n2)cc1 (stereo unspecified)	-3.03	-28.9	-19.7	8.84	11.7	-5.4	-3.64	6.81	12.3	18.5	0.0713
Cc1cn2nc(N3CCCN(Cc4noc(C)n4)CC3)sc2n1	-4	11.4	7.75	2.12	-2.97	1.94	13.4	0.85	7.29	12.7	-14.4
CC(C)CNC(=O)[C@H]1CCS(=O)(=O)[C@@H]2CN(Cc3ccc(Cl)cc3)C[C@H]12	-2.67	2.7	-1.66	-4.02	1.17	2.5	22.7	-6.94	11.9	13.4	-1.05
N#Cc1ccc(N2CCCN(C(=O)CC3CCCO3)CC2)cc1 (stereo unspecified)	-4.45	5.41	7.34	18.8	5.19	-5.61	-2.34	10.8	0.493	16.1	-12.8
Cc1nonc1CC(=O)N1C[C@@H]2CC[C@H](C1)N(Cc1ccccc1)C2=O	-5.85	-2.7	-1.13	6.66	-4.83	-2.86	6.9	0.776	0.529	2.44	-2.68
CN(CCO)Cc1nnc(C2CCN(C(=O)C(C)(C)C)CC2)n1C	-2.6	5.33	1.76	-1.99	-7.69	6.25	16.6	2.97	0.546	3.7	-6
O=C(N[C@@H]1CN(Cc2ccc3c(c2)OCO3)[C@@H]2CCCO[C@@H]21)C1CC1	-7.03	0	-0.94	0.764	-5.99	-55	13.2	4.07	1.04	-60	-2.23
COCCc1noc(CN2CCc3nn(C(C)C)c(=O)cc3C2)n1	-3.44	18.4	-7.36	-6.23	-4.58	0.719	6.18	6.48	5.42	11.1	-11.2
NC(=O)C1CCCN1Cc1cccc(NC(=O)c2ccsc2)c1 (stereo unspecified)	-3.24	13.3	0.719	13.7	3.6	10.4	20.2	11.8	10.4	18.5	-10.5
CCC(C)c1noc(C2CCN(C(=O)c3cccnc3)CC2)n1 (stereo unspecified)	-3.05	7.79	0.731	6.36	-0.0983	-9.65	14.8	-14.3	5.38	11.1	-2.94
